Data reported in PubChem BioAssay (Tox21).
Records with an inconclusive call do not appear. Active and inactive are the calls of the source. The call rests on the fitted dose curve; in most records, active means well fitted curve in the direction sought with a large enough effect in the repeat runs; inconclusive means weak or mixed curves; inactive means no such curve, though single readings can be large; an effect the other way counts as inactive or inconclusive.

Test: qHTS RealTime-Glo MT Cell Viability Assay in HepG2 cells - 16 hour (AID 1224885)
Conditions: RealTime-Glo luminescence; series mostly up to 76.8 µM; activity change, negative = cytotoxic: at the top concentration
Method in brief: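 HepG2 suspension premixed with RealTime-Glo reagents is plated at 600 cells per well and left 5 h at 37 C/5% CO2. Compounds in DMSO then go in, and bioluminescence reflecting viable cell number is recorded over 40 h.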
Further: nearly all actives have a fitted effect of over 50% in size.
On the % scale 0 is the no-effect control and ±100 the full control effect; potency means the concentration at half of the fitted maximal effect.

| SMILES | activity change, negative = cytotoxic | Potency |
| --- | --- | --- |
| CC(C)[C@H](C(=O)OC(C#N)c1cccc(Oc2ccccc2)c1)c1ccc(OC(F)F)cc1 (stereo partly drawn) | -24% (inactive) |  |
| c1ccc(OCC2CO2)cc1 (stereo not drawn) | 0.319% (inactive) |  |
| CCCN(CCC)c1c([N+](=O)[O-])cc(S(N)(=O)=O)cc1[N+](=O)[O-] |  | 24.5 µM (active) |
| CCc1ccccc1C | 0.823% (inactive) |  |

Test: qHTS RealTime-Glo MT Cell Viability Assay in HEK293 cells - 24 hour (AID 1224886); on activity change, negative = cytotoxicity: top concentration of the series differs between compounds
Conditions: RealTime-Glo luminescence; series mostly up to 76.8 µM; activity change, negative = cytotoxicity: at the top concentration
Method in brief: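 Reads taken at 0, 8, 16, 24, 32 and 40 h from the same wells. HEK293 cells (600/well) carried RealTime-Glo reagents from seeding, with compound added after a 5 h settle at 37 C.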

| SMILES | activity change, negative = cytotoxicity | Potency |
| --- | --- | --- |
| CC(C)[C@H](C(=O)OC(C#N)c1cccc(Oc2ccccc2)c1)c1ccc(OC(F)F)cc1 (stereo partly drawn) | -16.3% (inactive) |  |
| O=[N+]([O-])c1cc(Cl)ccc1Cl | -1.01% (inactive) |  |
| SCc1ccco1 | -21.2% (inactive) |  |
| CC(C)CCCCCOC(=O)c1ccccc1C(=O)OCCCCCC(C)C | -19.1% (inactive) |  |
| c1ccc(OCC2CO2)cc1 (stereo not drawn) | 8.04% (inactive) |  |
| Nc1ccc(Sc2ccc(N)cc2)cc1 | 0.461% (inactive) |  |
| O=C(O)C1C2CCC(O2)C1C(=O)O (stereo not drawn) | -33.5% (inactive) |  |
| CC(C)(COCC1CO1)COCC1CO1 (stereo not drawn) | -7.85% (inactive) |  |
| COC12CC[C@@]3(C[C@@H]1C(C)(O)C(C)(C)C)[C@H]1Cc4ccc(O)c5c4[C@@]3(CCN1CC1CC1)[C@H]2O5 (stereo partly drawn) |  | 34.4 µM (active) |
| CCCCCCCCCCCCCCCC[n+]1ccccc1 |  | 9.52 µM (active) [middle of 4 runs] |
| Nc1ccccc1C(=O)OC/C=C/c1ccccc1 |  | 24.6 µM (active) |
| S=C(SSC(=S)N1CCCCC1)N1CCCCC1 |  | 13.4 µM (active) |
| CCN | 19.6% (inactive) |  |
| CC(C)(C)C(O)/C(=C\c1ccc(Cl)cc1Cl)n1cncn1 (stereo not drawn) |  | 26.5 µM (active) |
| CCCN(CCC)c1c([N+](=O)[O-])cc(S(N)(=O)=O)cc1[N+](=O)[O-] |  | 23.3 µM (active) |
| O=c1oc2ccccc2c(O)c1Cc1c(O)c2ccccc2oc1=O | 12.8% [at 35.3 µM] (inactive) |  |
| C[C@@H]1CC[C@@]2(OC1)O[C@H]1[C@@H](O)[C@H]3[C@@H]4CC[C@H]5C[C@@H](O[C@@H]6O[C@H](CO)[C@H](O[C@@H]7O[C@H](CO)[C@@H](O)[C@H](O[C@@H]8OC[C@@H](O)[C@H](O)[C@H]8O)[C@H]7O[C@@H]7O[C@H](CO)[C@@H](O)[C@H](O[C@@H]8O[C@H](CO)[C@@H](O)[C@H](O)[C@H]8O)[C@H]7O)[C@H](O)[C@H]6O)[C@H](O)C[C@]5(C)[C@H]4CC[C@]3(C)[C@H]1[C@@H]2C |  | 11.6 µM (active) |
| CC(C)OC(=O)C(O)(c1ccc(Cl)cc1)c1ccc(Cl)cc1 |  | 21.9 µM (active) |
| C=CC(=O)OCCCCOC(=O)C=C |  | 34.7 µM (active) |
| COP(N)(=S)OC | 3.81% (inactive) |  |
| COc1cccc2c1C(=O)c1c(O)c3c(c(O)c1C2=O)C[C@@](O)(C(=O)CO)CC3OC1CC(N2CCOC(OC)C2)C(O)C(C)O1 (stereo partly drawn) |  | 0.0535 µM (active) |
| Cn1cc(C2=C(c3cn(C4CCN(Cc5ccccn5)CC4)c4ccccc34)C(=O)NC2=O)c2ccccc21 | -27.3% [at 35.3 µM] (inactive) |  |
| CCc1ccccc1C | 5.94% (inactive) |  |
| O=[N+]([O-])c1ccc(Oc2ccc(C(F)(F)F)cc2[N+](=O)[O-])cc1 |  | 15.5 µM (active) |
| C=CC(=O)OCC(COC(=O)C=C)(COC(=O)C=C)COC(=O)C=C |  | 3.89 µM (active) |
| COc1cc(C=O)cc2c1[C@H](COC(N)=O)[C@]1(OC(C)=O)ON2C[C@H]2[C@@H]1N2C(C)=O |  | 0.245 µM (active) |
| C[C@]12Cc3nonc3C[C@@H]1CC[C@@H]1[C@@H]2CC[C@@]2(C)[C@H]1CC[C@]2(C)O |  | 19 µM (active) |
| CCOCn1c(-c2ccc(Cl)cc2)c(C#N)c(Br)c1C(F)(F)F |  | 4.9 µM (active) |

Test: qHTS RealTime-Glo MT Cell Viability Assay in HEK293 cells - 8 hour (AID 1224887); on activity change, negative = cytotoxicity: top concentration of the series differs between compounds
Conditions: RealTime-Glo luminescence; series mostly up to 76.8 µM; activity change, negative = cytotoxicity: at the top concentration
Method in brief: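 Kinetic, non-lysing viability readout. Seed HEK293 (600/well) with reagent, incubate 5 h at 37 C/5% CO2, pin 23 nL compound in DMSO, incubate at 37 C, read luminescence at 0, 8, 16, 24, 32, 40 h.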

| SMILES | activity change, negative = cytotoxicity | Potency |
| --- | --- | --- |
| CC(C)[C@H](C(=O)OC(C#N)c1cccc(Oc2ccccc2)c1)c1ccc(OC(F)F)cc1 (stereo partly drawn) | -23.9% (inactive) |  |
| c1ccc2c(c1)OCC(C1=NCCN1)O2 (stereo not drawn) | -14.2% [at 35.3 µM] (inactive) |  |
| CN(C)[C@@H]1C(=O)C(C(N)=O)=C(O)[C@@]2(O)C(=O)C3=C(O)c4c(O)ccc(Cl)c4[C@@](C)(O)[C@H]3C[C@@H]12 | 2.13% (inactive) |  |
| c1ccc(OCC2CO2)cc1 (stereo not drawn) | -1.51% (inactive) |  |
| COC12CC[C@@]3(C[C@@H]1C(C)(O)C(C)(C)C)[C@H]1Cc4ccc(O)c5c4[C@@]3(CCN1CC1CC1)[C@H]2O5 (stereo partly drawn) |  | 38.6 µM (active) |
| Nc1ccccc1C(=O)OC/C=C/c1ccccc1 |  | 24.6 µM (active) |
| O=C(O)c1cc[c]([Hg][Cl])cc1 |  | 34.7 µM (active) |
| CC(C)(C)C(O)/C(=C\c1ccc(Cl)cc1Cl)n1cncn1 (stereo not drawn) |  | 47.1 µM (active) |
| CCCN(CCC)c1c([N+](=O)[O-])cc(S(N)(=O)=O)cc1[N+](=O)[O-] |  | 31.6 µM (active) |
| O=c1oc2ccccc2c(O)c1Cc1c(O)c2ccccc2oc1=O | 1.92% [at 35.3 µM] (inactive) |  |
| C[C@@H]1CC[C@@]2(OC1)O[C@H]1[C@@H](O)[C@H]3[C@@H]4CC[C@H]5C[C@@H](O[C@@H]6O[C@H](CO)[C@H](O[C@@H]7O[C@H](CO)[C@@H](O)[C@H](O[C@@H]8OC[C@@H](O)[C@H](O)[C@H]8O)[C@H]7O[C@@H]7O[C@H](CO)[C@@H](O)[C@H](O[C@@H]8O[C@H](CO)[C@@H](O)[C@H](O)[C@H]8O)[C@H]7O)[C@H](O)[C@H]6O)[C@H](O)C[C@]5(C)[C@H]4CC[C@]3(C)[C@H]1[C@@H]2C |  | 6.55 µM (active) |
| C=CC(=O)OCCCCOC(=O)C=C | -9.66% (inactive) |  |
| COP(N)(=S)OC | 6.94% (inactive) |  |
| Cn1cc(C2=C(c3cn(C4CCN(Cc5ccccn5)CC4)c4ccccc34)C(=O)NC2=O)c2ccccc21 | -15.5% [at 35.3 µM] (inactive) |  |
| CCc1ccccc1C | 1.69% (inactive) |  |
| CCOCn1c(-c2ccc(Cl)cc2)c(C#N)c(Br)c1C(F)(F)F |  | 19.5 µM (active) |
